Experiment [1] deals with Glucocorticoid receptor (Homo sapiens) (UniProt P04150). The experiment in a line: NVS_NR_hGR: NovaScreen (NVS) Nuclear Receptor Binding Assay for human Glucocorticoid Receptor (GR) (AID 2283363).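 For AC50: activity is loss of specific radioligand binding signal relative to DMSO.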 The gist of the method: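 Competitive displacement of a labelled ligand was measured on cell-free receptor preparations after 16 h exposure. Initial testing used 25 uM in duplicate with plate controls; confirmed actives went into concentration series.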

In experiment [2] the test system is guinea pig Dopamine Transporter (DAT), gene 100714898. Nature of the experiment: NVS_TR_gDAT: NovaScreen (NVS) Transporter Assay for guinea pig Dopamine Transporter (DAT) (AID 2283369).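 Note: active compounds lower bound radioligand signal relative to DMSO.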 The gist of the method: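 Cell-free striatal membrane prep (guinea pig), 2 h exposure, filtration + scintillation readout of radioligand binding. Single-point 25 uM duplicate; actives rerun singleton, top conc 50 uM.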

The target of experiment [3] is human Serotonin Transporter (SERT), SLC6A4 (gene 6532) (UniProt P31645). Nature of the experiment: NVS_TR_hSERT: NovaScreen (NVS) Transporter Assay for human Serotonin Transporter (SERT) (AID 2283372). Summed up: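 Radioligand binding to native SERT in human platelet membranes, read by filter-based scintillation counting 1 h after dosing. Primary screen in duplicate at 25 uM; actives followed up in concentration series; loss of signal versus DMSO baseline.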

For experiment [4], the system named is rat Norepinephrine Transporter (NET), gene 83511. Nature of the experiment: NVS_TR_rNET: NovaScreen (NVS) Transporter Assay for rat Norepinephrine Transporter (NET) (AID 2283373). The gist of the method: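 Rat forebrain membranes; radioligand binding measured by filter-based scintillation counting 1 hour after dosing. Loss of specific binding versus DMSO baseline scored; primary screen in duplicate at 25 uM, actives followed up in concentration series.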

Experiment [5] concerns the target human Dopamine Transporter (DAT), SLC6A3 (gene 6531) (UniProt Q01959). Nature of the experiment: NVS_TR_hDAT: NovaScreen (NVS) Transporter Assay for human Dopamine Transporter (DAT) (AID 2283374).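 Note: activity means loss of bound radioligand signal relative to DMSO.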 Summed up: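 Test chemicals were first screened in duplicate at 25 uM, with actives retested as concentration series. Displacement of a specific radioligand from cell-free human dopamine transporter was measured after 1 h by filtration and scintillation counting.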

Experiment [6] concerns the target human Norepinephrine Transporter (NET), SLC6A2 (gene 6530) (UniProt P23975). The experiment in a line: NVS_TR_hNET: NovaScreen (NVS) Transporter Assay for human Norepinephrine Transporter (NET) (AID 2283377).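 For AC50: displacement of radioligand from human NET seen as loss of scintillation signal.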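 Note: cell-free membrane protein extracted from CHO cells expressing human NET.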 The gist of the method: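 Scintillation counts of filter-retained radioligand served as the readout, taken 1 h post-dosing in a cell-free CHO-derived system. Test chemicals ran first at 25 uM in duplicate; confirmed hits were retested across concentrations.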

For experiment [7], the target named is Estrogen receptor beta (Homo sapiens) (UniProt Q92731). Nature of the experiment: OT_ER_ERbERb_1440: Odyssey Thera (OT) 24-hour HEK293T Protein-Complementation Assay for Estrogen Receptor-beta/-beta Homodimer (AID 2283380).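 Note: fluorescence gain from ER beta LBD homodimer complementation read by laser scanning cytometry; scored as signal increase over DMSO baseline for both agonists and antagonists.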 Summed up:
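Fluorescence increase, nuclear for agonists or whole-cell for antagonists, relative to DMSO vehicle, quantified by laser scanning cytometer after fixation and Draq5 staining. Readout from 24 h treatment of HEK293T cells carrying complementation-paired ER beta LBD (aa 310-547).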

Experiment [8] addresses Estrogen receptor (Homo sapiens) (UniProt P03372). Nature of the experiment: OT_ERa_GFPERaERE_0480: Odyssey Thera (OT) 8-hour HeLa Transcription Induction Assay for Estrogen Receptor (AID 2283381; active = hit-call score of the fitted dose curve at least 0.9, where 1 is the maximum; inactive = score below 0.9). Summed up:
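Fluorescent reporter signal, imaged by microscopy and scored with image-analysis algorithms, was taken 8 h after chemical dosing of HeLa cells; activity was fitted upward relative to DMSO.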

Experiment [9] shares this target. Nature of the experiment: OT_ERa_GFPERaERE_0120: Odyssey Thera (OT) 2-hour HeLa Transcription Induction Assay for Estrogen Receptor (AID 2283382). The gist of the method: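 HeLa, 384-well, 2 h chemical exposure; GFP reporter induction (ERE), fluorescence microscopy; high content image analysis; positive fitting direction vs DMSO.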
Experiment [10] deals with Peroxisome proliferator-activated receptor gamma (Homo sapiens) (UniProt P37231). Nature of the experiment: NVS_NR_hPPARg: NovaScreen (NVS) Nuclear Receptor Binding Assay for human Peroxisome Proliferator-activated Receptor gamma (PPARg) (AID 2283370). The gist of the method: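 FP read-out, 2 h post-dose, cell-free extracted receptor protein. Signal loss vs DMSO negative control = binding activity. Single-conc duplicate HTS at 25 uM; concentration-response follow-up for actives.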

Experiment [11] has as its target Bile acid receptor (Homo sapiens) (UniProt Q96RI1). Nature of the experiment: OT_FXR_FXRSRC1_0480: Odyssey Thera (OT) 8-hour HEK293T Protein-Complementation Assay for Farnesoid X receptor/SRC-1 Co-activator (AID 2283383). Summed up:
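Human kidney HEK293T cells carried FXR/SRC-1 fragment-complementation constructs. Compounds were added and incubated 8 h. Reporter reassembly upon receptor–co-activator interaction was then quantified by fluorescence, with curves fitted in the positive direction relative to DMSO.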

In experiment [12] the target is human Adenosine Transporter (Adot), SLC29A1 (gene 2030) (UniProt Q99808). The experiment in a line: NVS_TR_hAdoT: NovaScreen (NVS) Transporter Assay for human Adenosine Transporter (Adot) (AID 2283368). The gist of the method: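 U937-derived membranes, cell-free radioligand binding, filter scintillation 1 h after dosing. 25 uM duplicate screen; hits (e.g. 30% inhibition) run in concentration-response up to 50 uM; loss of signal versus DMSO.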

The target of experiment [13] is mouse Estrogen Receptor alpha (Era), Esr1 (gene 13982) (UniProt P19785). Nature of the experiment: NVS_NR_mERa: NovaScreen (NVS) Nuclear Receptor Binding Assay for mouse Estrogen Receptor alpha (Era) (AID 2283378).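 Note: hit means loss of bound radioligand signal relative to DMSO.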 The gist of the method:
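Filter scintillation counts of bound radioligand, measured 18 h post-dose, gave the readout; decreased signal relative to DMSO controls indicated displacement from mouse Era. Primary screen ran in duplicate at 25 uM; active chemicals were retested across concentrations.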

The target of experiment [14] is Nuclear receptor subfamily 1 group I member 2 (Homo sapiens) (UniProt O75469). The experiment in a line: NVS_NR_hPXR: NovaScreen (NVS) Nuclear Receptor Binding Assay for human Pregnane X Receptor (PXR) (AID 2283365).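 Note: a drop in FRET signal versus DMSO baseline means the compound binds.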 The gist of the method:
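TR-FRET signal read at 2 h in a cell-free human PXR binding format. DMSO served as negative control and baseline; activity scored as signal loss. Single-concentration duplicate screen (25 uM), then concentration-response follow-up.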

The values that follow come from PubChem BioAssay (EPA / NIEHS).

Inconclusive results are not listed. A structure can be active in one record and inactive in another. Activity calls are given as the source filed them. Rule for the calls, unless noted: active = hit-call score of the fitted dose curve at least 0.9, where 1 is the maximum; inconclusive = response in the unintended direction; inactive = score below 0.9.

Sequence of mouse Estrogen Receptor alpha (Era), Esr1 (gene 13982) (P19785 whole entry, looked up): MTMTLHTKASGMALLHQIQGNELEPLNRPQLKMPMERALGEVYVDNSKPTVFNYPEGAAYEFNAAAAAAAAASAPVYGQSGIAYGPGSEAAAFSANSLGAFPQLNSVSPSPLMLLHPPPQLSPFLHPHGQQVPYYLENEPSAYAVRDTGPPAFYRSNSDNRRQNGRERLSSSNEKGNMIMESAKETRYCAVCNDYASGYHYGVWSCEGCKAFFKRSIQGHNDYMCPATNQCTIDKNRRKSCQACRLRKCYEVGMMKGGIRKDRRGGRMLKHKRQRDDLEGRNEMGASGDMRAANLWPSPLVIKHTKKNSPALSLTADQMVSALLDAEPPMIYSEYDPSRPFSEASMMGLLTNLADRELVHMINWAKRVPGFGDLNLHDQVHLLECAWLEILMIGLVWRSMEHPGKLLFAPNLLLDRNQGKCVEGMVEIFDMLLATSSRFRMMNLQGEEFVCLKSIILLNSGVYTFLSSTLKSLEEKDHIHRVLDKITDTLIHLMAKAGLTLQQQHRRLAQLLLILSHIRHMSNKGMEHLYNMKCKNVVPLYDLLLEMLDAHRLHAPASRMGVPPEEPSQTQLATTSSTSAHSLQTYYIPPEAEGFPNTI
Sequence of Estrogen receptor (Homo sapiens) (P03372 whole entry, looked up): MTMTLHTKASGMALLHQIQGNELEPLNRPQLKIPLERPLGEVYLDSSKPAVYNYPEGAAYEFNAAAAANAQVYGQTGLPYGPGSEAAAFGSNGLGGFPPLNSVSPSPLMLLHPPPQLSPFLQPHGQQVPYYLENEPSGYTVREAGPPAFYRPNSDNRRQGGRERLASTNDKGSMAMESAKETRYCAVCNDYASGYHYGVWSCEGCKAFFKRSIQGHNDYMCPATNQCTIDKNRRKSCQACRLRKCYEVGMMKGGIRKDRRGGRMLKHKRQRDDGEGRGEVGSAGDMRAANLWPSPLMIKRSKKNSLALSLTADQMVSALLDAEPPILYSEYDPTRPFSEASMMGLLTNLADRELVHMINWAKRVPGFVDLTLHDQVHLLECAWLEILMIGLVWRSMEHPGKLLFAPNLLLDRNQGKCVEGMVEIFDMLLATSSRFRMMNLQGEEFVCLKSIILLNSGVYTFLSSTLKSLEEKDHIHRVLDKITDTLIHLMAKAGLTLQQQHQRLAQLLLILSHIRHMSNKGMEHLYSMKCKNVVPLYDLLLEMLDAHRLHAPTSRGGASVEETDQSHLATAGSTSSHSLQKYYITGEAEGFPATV
Sequence of Estrogen receptor beta (Homo sapiens) (Q92731 whole entry, looked up, the tested form may be a part): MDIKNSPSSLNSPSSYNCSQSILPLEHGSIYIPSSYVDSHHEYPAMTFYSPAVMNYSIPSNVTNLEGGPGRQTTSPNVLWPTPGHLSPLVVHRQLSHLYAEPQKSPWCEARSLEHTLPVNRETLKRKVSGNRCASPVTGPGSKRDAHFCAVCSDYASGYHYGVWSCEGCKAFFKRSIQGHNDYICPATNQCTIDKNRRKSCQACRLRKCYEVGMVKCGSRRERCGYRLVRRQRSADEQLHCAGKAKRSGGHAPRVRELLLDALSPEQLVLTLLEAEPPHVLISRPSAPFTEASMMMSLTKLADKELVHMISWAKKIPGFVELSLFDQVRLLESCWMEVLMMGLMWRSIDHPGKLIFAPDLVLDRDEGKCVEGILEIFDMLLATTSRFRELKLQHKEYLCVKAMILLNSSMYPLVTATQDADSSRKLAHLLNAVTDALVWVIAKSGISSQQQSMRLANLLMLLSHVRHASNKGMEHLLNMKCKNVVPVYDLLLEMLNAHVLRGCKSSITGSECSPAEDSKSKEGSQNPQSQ
Sequence of human Serotonin Transporter (SERT), SLC6A4 (gene 6532) (P31645 whole entry, looked up): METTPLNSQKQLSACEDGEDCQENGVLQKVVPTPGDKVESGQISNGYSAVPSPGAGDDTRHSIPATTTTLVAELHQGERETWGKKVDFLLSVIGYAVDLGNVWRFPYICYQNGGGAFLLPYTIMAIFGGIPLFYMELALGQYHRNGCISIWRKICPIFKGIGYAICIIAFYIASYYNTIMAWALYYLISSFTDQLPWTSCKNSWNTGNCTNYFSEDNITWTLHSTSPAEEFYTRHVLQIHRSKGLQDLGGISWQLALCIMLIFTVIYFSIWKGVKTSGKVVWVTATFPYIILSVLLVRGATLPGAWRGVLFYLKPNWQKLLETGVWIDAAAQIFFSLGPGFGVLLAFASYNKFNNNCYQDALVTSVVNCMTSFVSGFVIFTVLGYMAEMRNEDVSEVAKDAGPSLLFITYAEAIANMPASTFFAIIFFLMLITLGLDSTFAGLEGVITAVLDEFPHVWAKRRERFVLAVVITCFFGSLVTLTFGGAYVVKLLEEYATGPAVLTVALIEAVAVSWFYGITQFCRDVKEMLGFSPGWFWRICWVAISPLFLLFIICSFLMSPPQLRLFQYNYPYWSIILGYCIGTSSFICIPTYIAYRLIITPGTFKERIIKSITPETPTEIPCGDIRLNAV
Sequence of human Dopamine Transporter (DAT), SLC6A3 (gene 6531) (Q01959 whole entry, looked up): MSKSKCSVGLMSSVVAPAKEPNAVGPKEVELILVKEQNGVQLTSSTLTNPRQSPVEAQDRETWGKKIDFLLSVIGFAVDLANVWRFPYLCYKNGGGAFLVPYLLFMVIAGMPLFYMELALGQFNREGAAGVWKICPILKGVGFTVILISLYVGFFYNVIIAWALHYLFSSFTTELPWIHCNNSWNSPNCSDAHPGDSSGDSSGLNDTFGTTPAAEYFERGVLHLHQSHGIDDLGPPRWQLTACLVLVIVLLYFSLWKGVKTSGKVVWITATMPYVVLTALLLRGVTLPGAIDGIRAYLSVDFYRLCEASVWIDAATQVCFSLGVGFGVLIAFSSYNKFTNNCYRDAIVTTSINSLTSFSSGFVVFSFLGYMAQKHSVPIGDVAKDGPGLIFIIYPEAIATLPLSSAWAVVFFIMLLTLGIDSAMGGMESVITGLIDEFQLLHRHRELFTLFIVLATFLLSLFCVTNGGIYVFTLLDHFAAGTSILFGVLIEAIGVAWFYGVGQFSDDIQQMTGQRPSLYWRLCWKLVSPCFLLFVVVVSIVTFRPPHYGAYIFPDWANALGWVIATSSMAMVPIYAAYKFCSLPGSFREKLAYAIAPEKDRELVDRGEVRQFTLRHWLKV
Sequence of Bile acid receptor (Homo sapiens) (Q96RI1 whole entry, looked up, the tested form may be a part): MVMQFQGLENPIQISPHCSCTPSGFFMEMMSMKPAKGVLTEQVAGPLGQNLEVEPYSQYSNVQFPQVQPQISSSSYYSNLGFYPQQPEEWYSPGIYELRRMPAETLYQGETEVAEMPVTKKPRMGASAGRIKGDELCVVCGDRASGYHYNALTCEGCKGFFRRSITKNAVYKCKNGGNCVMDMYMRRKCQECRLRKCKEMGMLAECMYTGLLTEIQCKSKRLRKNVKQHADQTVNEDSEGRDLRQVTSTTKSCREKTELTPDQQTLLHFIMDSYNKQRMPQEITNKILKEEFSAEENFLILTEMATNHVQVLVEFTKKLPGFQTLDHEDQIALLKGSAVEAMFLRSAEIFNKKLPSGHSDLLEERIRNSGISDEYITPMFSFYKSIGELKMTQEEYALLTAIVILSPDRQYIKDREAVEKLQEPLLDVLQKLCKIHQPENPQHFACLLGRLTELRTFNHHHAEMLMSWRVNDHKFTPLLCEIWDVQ
Sequence of Peroxisome proliferator-activated receptor gamma (Homo sapiens) (P37231 whole entry, looked up): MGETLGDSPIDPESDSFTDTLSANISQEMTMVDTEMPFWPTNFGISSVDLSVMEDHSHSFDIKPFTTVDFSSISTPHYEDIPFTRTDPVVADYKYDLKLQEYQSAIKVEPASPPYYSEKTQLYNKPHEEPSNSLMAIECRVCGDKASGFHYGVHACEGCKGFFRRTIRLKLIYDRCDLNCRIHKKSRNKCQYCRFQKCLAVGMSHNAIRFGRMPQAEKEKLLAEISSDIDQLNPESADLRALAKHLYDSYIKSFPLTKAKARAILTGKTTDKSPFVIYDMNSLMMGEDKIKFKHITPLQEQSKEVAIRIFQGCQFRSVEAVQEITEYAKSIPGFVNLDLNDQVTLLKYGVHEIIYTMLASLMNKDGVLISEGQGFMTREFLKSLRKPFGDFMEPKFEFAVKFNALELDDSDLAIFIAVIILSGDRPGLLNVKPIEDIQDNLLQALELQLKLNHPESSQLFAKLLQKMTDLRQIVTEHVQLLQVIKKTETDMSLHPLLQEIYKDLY
Sequence of Glucocorticoid receptor (Homo sapiens) (P04150 whole entry, looked up): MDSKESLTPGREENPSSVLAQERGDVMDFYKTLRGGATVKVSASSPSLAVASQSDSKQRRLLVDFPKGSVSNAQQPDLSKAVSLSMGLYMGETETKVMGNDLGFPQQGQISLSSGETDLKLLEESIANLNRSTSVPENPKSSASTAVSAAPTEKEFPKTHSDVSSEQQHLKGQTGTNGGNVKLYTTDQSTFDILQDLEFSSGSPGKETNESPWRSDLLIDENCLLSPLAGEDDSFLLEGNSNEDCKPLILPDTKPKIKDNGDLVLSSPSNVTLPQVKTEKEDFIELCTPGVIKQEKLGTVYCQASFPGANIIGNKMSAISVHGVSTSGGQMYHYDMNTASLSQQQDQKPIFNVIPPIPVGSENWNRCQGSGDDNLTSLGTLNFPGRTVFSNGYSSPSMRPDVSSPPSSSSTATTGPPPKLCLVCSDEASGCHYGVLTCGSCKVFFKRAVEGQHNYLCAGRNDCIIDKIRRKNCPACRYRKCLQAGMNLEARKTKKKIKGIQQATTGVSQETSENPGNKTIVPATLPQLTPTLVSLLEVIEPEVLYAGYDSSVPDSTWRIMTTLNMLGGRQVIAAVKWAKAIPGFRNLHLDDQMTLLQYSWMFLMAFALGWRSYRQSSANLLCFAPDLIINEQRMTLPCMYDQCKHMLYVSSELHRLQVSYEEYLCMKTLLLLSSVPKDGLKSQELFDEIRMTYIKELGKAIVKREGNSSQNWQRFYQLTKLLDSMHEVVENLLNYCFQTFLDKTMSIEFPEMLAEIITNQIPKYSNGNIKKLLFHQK

`CCOC(=O)O[C@H](C)OC(=O)c1ccc2c(c1)cc(C(=O)NC1CCN(C(C)C)CC1)n2Cc1cc(-c2ccc(Cl)s2)on1`: the AC50 (usually the midpoint of the concentration-response curve, whichever way the signal moves) in experiment [1] was 4.59 µM (active); in [2], 13.8 µM (active); in experiment [4] it was 15.5 µM (active); in experiment [5] it was 3.21 µM (active); in experiment [6] it was 1.95 µM (active); in [8], 19.6 µM (active). Besides, the AC50 in experiment [9] is 23.8 µM (active). The compound was called inactive in [3] and in [7].

As for `O=C(O)Cn1c(=O)n(Cc2ccc(Br)cc2F)c(=O)c2ccc(Cl)cc21`, the half-maximal activity concentration (AC50) in experiment [10] was 42.4 µM (active). Further, the result in experiment [7], in [8], in experiment [9] and in experiment [11] was inactive.

As to `O=c1[nH]sc2ccccc12`, the AC50 was 17.2 µM (active) in experiment [12], 40.5 µM (active) in experiment [2], 21.4 µM (active) in experiment [5] and 91.7 µM (active) in experiment [8]. Besides, the call in experiment [7] and in experiment [9] was inactive.

Regarding `CCCCCc1ccc(N)cc1`, the AC50 in experiment [2] was 25 µM (active); in [5], 8.47 µM (active); in [13] it was 0.0459 µM (active). The compound was called inactive in experiment [10], in experiment [13], in experiment [7], in experiment [8] and in experiment [9].

Consider `CO[C@H]1/C=C/O[C@@]2(C)Oc3c(C)c(O)c4c(O)c(c(/C=N/N5CCN(C)CC5)c(O)c4c3C2=O)NC(=O)/C(C)=C\C=C\[C@H](C)[C@H](O)[C@@H](C)[C@@H](O)[C@@H](C)[C@H](OC(C)=O)[C@@H]1C`, for which the call in [7] was inactive.

As to `CCCCCCCC[Si](OCC)(OCC)OCC`, the outcome in [14], in experiment [10] and in [7] was inactive.

For the compound `CCCOC(=O)c1cc(O)c(O)c(O)c1`, the AC50 in [2] was 25 µM (active); in [5], 10.8 µM (active); in experiment [7], 12.7 µM (active). For the same compound, the call in [10], in experiment [13], in [8], in experiment [9] and in experiment [11] was inactive.

For the compound `COc1ccc2cc(S(=O)(=O)N[C@H](CC(=O)N[C@H](Cc3ccc(CN4[C@H](C)CCC[C@@H]4C)cc3)C(=O)N(C)C(C)C)c3ccc4c(c3)OCO4)ccc2c1`, the compound was called inactive in experiment [1], in [3] and in [13]. In addition, the AC50 was 9.24 µM (active) in [12]; 13.9 µM (active) in experiment [2]; 12.1 µM (active) in [5]; 15.8 µM (active) in experiment [8]; 28.6 µM (active) in [9]; 11.1 µM (active) in experiment [11].

As for `O=C(Nc1ccc(Cl)cc1)Nc1ccc(Cl)c(Cl)c1`, the outcome in experiment [3], in experiment [6], in [13], in experiment [7], in [8] and in [9] was inactive. In [11], the result was inactive.
